# In article PMC7862700, “An all-to-all approach to the identification of sequence-specific readers for epigenetic DNA modifications on cytosine”:
# Tests used:
# Test in all cases: DAPPL (digital affinity profiling via proximity ligation, sequencing); 10 mM Tris-HCl pH 7.5, 50 mM NaCl, 1 mM DTT, 4% glycerol, room temperature, 30 min; GST-TFs on glutathione beads, 16-mer random dsDNA library, 0.1% formaldehyde crosslink after washing; high values mean tight binding
# FEV = molecular target: T1, FEV (Homo sapiens, UniProt Q99581 1-238); conditions: protein: recombinant; tags: N-terminal GST; dsDNA, one strand shown
# T1 sequence: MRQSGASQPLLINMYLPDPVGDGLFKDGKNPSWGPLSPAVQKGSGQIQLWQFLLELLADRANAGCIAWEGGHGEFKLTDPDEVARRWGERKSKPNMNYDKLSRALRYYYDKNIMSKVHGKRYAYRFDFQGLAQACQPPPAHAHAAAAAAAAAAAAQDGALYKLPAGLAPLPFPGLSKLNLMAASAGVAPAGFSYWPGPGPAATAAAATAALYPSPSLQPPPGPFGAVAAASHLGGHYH
# Outline: (§1)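 The binding signal reported is, for every hexamer, its read frequency for a factor over its read frequency for the tag-only sample. Reads came from pools of yeast-expressed, GST-fused human transcription factors on glutathione beads, barcoded with DNA and mixed with that sample, which were incubated with 200 nmole of a random double-stranded 16-mer DNA library in Tris/NaCl/DTT/glycerol buffer at room temperature for 30 min. After washing, the pools were crosslinked with 0.1% formaldehyde, proximity-ligated with BsaI/T4 ligase for 1 h at 37 °C, PCR-amplified and sequenced on an Illumina NextSeq500.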
# ETV5 = ETV5 (Homo sapiens, UniProt P41161 1-510); conditions: protein: recombinant; tags: N-terminal GST; dsDNA, one strand shown
# Outline: as §1
# HSF1 = HSF1 (Homo sapiens, UniProt Q00613 1-529); conditions: protein: recombinant; tags: N-terminal GST; chain copies: 3; dsDNA, one strand shown
# Outline: as §1
# SPIC = molecular target: T2, SPIC (Homo sapiens, UniProt Q8N5J4 1-248); conditions: protein: recombinant; tags: N-terminal GST; dsDNA, one strand shown
# T2 sequence: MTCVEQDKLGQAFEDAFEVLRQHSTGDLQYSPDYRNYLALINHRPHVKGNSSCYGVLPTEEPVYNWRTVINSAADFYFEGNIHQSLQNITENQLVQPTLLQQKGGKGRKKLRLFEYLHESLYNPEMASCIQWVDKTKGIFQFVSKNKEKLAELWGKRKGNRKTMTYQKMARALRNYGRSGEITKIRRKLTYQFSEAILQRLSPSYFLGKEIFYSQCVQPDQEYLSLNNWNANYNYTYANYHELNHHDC
# Outline: as §1
# ELF4 = ELF4 (Homo sapiens, UniProt Q99607 1-663); conditions: protein: recombinant; tags: N-terminal GST; dsDNA, one strand shown
# Outline: as §1
# ELK4 = molecular target: T3, ELK4 (Homo sapiens, UniProt P28324-2 1-405); conditions: protein: recombinant; tags: N-terminal GST; dsDNA, one strand shown
# T3 sequence: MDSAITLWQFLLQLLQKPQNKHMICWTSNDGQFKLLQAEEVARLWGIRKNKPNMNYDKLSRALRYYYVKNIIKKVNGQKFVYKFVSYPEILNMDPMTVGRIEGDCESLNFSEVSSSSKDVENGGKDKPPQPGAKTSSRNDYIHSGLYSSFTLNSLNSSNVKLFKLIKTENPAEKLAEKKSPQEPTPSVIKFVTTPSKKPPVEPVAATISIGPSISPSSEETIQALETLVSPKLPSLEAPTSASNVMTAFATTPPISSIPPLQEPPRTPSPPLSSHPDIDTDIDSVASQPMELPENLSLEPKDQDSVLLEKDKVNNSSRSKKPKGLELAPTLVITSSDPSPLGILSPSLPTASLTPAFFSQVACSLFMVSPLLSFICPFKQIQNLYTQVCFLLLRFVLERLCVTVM
# Outline: as §1
# ETV2 = molecular target: T4, ETV2 (Homo sapiens, UniProt O00321 1-342); conditions: protein: recombinant; tags: N-terminal GST; dsDNA, one strand shown
# T4 sequence: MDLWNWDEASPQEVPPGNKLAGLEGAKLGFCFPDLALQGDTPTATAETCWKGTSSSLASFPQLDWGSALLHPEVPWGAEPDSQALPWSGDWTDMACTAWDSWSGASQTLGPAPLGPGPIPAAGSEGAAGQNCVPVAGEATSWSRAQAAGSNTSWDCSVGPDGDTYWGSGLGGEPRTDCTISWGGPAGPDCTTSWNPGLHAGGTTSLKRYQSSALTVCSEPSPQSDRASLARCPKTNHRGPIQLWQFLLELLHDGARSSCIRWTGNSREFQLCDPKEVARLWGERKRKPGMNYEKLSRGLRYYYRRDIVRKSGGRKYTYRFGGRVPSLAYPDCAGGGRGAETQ
# Outline: as §1
# ELF3 = molecular target: T5, ELF3 (Homo sapiens, UniProt P78545 1-371); conditions: protein: recombinant; tags: N-terminal GST; dsDNA, one strand shown
# T5 sequence: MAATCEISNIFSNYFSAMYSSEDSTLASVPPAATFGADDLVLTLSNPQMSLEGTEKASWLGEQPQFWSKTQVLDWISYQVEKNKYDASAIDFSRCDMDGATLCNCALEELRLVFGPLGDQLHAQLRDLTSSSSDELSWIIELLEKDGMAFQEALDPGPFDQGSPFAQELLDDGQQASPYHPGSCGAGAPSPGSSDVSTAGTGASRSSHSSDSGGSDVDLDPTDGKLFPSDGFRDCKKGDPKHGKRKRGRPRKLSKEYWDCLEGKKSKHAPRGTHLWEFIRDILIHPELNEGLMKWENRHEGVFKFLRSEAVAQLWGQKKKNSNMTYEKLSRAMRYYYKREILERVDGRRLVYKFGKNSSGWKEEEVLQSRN
# Outline: as §1
# CRX = CRX (Homo sapiens, UniProt O43186 1-299); conditions: protein: recombinant; tags: N-terminal GST; dsDNA, one strand shown
# Outline: as §1
# ETV1 = ETV1 (Homo sapiens, UniProt P50549 1-477); conditions: protein: recombinant; tags: N-terminal GST; dsDNA, one strand shown
# Outline: as §1
# ERF = molecular target: T6, ERF (Homo sapiens, UniProt P50548 1-548); conditions: protein: recombinant; tags: N-terminal GST; dsDNA, one strand shown
# T6 sequence: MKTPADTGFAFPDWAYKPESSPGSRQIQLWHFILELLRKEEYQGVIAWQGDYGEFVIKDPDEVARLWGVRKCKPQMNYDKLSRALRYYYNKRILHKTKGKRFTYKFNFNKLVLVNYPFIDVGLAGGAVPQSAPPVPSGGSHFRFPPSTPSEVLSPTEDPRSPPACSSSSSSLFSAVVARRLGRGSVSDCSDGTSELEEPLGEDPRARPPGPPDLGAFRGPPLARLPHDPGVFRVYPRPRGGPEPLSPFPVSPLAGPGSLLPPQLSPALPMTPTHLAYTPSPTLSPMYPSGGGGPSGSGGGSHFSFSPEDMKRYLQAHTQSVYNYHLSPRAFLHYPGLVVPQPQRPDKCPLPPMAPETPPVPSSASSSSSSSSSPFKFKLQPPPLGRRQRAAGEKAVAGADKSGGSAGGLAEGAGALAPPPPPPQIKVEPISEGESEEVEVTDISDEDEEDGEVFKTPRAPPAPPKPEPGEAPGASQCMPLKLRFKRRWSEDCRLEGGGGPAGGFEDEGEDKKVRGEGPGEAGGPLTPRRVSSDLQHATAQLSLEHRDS
# Outline: as §1
# ETV3L = molecular target: T7, ETV3L (Homo sapiens, UniProt Q6ZN32 1-361); conditions: protein: recombinant; tags: N-terminal GST; dsDNA, one strand shown
# T7 sequence: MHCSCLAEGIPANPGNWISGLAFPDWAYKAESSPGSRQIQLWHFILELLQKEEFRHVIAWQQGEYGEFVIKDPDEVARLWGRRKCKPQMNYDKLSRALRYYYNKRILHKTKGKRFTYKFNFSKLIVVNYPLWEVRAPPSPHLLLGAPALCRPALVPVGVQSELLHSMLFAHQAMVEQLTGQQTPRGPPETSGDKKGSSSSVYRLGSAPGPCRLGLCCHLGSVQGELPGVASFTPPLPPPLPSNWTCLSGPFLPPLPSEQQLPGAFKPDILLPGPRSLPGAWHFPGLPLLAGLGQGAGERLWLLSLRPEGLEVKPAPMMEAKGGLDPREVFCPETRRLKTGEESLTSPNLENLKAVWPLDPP
# Outline: as §1
# ETS2 = molecular target: T8, ETS2 (Homo sapiens, UniProt P15036 1-469); conditions: protein: recombinant; tags: N-terminal GST; dsDNA, one strand shown
# T8 sequence: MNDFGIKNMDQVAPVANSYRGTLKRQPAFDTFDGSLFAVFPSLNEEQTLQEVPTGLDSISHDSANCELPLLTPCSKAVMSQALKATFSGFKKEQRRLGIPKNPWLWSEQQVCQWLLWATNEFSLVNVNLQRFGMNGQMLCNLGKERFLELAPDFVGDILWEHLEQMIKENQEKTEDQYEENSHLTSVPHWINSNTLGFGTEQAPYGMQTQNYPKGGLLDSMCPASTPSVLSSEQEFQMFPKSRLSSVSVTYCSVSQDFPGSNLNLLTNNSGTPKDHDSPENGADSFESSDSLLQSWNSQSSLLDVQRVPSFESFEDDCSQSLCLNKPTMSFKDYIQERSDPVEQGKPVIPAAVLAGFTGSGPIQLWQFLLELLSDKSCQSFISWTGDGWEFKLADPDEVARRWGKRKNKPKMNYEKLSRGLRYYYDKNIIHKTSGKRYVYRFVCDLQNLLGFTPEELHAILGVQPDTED
# Outline: as §1
# SPDEF = molecular target: T9, SPDEF (Homo sapiens, UniProt O95238 1-335); conditions: protein: recombinant; tags: N-terminal GST; dsDNA, one strand shown
# T9 sequence: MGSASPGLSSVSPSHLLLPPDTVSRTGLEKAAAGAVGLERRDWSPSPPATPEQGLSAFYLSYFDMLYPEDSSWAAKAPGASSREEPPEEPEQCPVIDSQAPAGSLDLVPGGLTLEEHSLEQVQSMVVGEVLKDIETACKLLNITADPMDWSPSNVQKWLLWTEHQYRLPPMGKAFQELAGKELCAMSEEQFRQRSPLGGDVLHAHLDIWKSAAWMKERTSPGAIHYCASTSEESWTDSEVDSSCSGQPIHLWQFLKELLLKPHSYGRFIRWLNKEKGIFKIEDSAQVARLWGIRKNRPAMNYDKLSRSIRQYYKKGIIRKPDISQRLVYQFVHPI
# Outline: as §1
# ETV7 = molecular target: T10, ETV7 (Homo sapiens, UniProt Q9Y603 1-341); conditions: protein: recombinant; tags: N-terminal GST; dsDNA, one strand shown
# T10 sequence: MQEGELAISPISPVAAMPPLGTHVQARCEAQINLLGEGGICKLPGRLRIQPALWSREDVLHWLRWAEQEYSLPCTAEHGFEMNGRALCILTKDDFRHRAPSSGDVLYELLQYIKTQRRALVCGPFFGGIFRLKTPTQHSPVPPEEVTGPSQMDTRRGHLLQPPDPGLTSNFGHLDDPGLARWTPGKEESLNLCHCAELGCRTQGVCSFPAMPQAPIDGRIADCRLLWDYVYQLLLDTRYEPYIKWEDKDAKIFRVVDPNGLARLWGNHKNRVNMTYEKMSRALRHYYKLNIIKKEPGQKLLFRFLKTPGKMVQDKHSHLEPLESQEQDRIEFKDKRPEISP
# Outline: as §1
# ELF5 = molecular target: T11, ELF5 (Homo sapiens, UniProt Q9UKW6-2 1-255); conditions: protein: recombinant; tags: N-terminal GST; dsDNA, one strand shown
# T11 sequence: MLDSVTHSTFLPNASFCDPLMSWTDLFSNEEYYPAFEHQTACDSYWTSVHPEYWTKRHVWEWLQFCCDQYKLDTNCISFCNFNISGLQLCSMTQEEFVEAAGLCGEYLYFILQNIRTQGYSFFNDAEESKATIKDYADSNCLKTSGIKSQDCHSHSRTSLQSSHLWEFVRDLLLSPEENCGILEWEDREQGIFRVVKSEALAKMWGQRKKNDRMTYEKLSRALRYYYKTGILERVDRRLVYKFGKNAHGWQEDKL
# Outline: as §1
# ETV3 = molecular target: T12, ETV3 (Homo sapiens, UniProt P41162-2 1-143); conditions: protein: recombinant; tags: N-terminal GST; dsDNA, one strand shown
# T12 sequence: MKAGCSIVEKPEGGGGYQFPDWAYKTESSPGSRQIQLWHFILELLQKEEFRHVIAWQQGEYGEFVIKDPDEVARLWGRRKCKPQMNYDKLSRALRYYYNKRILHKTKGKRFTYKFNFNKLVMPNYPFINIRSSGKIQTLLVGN
# Outline: as §1
# ETV6 = ETV6 (Homo sapiens, UniProt P41212 1-452); conditions: protein: recombinant; tags: N-terminal GST; dsDNA, one strand shown
# Outline: as §1
# Sequence of ETV5 (P41161 whole entry): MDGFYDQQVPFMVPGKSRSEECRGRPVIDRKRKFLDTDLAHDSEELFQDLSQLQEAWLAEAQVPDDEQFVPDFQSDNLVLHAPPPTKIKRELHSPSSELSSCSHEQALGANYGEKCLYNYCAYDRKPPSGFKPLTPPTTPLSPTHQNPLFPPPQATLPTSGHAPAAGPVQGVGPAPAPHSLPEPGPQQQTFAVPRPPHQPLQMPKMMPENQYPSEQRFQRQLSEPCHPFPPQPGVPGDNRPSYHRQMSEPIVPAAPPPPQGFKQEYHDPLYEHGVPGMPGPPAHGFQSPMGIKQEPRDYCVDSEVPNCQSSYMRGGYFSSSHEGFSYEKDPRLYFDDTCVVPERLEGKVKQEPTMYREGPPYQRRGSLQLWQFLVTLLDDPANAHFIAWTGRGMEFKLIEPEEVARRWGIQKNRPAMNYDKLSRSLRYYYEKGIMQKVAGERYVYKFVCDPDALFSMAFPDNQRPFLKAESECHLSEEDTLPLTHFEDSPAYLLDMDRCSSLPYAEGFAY
# Sequence of ETV6 (P41212 whole entry): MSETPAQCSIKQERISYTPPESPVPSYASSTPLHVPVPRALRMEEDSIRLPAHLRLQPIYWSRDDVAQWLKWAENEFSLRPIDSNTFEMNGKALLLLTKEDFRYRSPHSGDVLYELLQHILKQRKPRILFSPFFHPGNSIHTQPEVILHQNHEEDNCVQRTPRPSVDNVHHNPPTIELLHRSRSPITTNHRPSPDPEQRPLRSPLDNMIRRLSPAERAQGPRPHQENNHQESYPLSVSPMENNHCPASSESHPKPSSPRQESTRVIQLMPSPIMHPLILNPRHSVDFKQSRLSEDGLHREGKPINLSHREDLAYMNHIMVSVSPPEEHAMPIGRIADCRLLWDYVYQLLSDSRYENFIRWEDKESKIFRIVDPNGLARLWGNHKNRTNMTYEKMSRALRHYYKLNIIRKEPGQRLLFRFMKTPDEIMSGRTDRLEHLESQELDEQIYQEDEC
# Sequence of CRX (O43186 whole entry): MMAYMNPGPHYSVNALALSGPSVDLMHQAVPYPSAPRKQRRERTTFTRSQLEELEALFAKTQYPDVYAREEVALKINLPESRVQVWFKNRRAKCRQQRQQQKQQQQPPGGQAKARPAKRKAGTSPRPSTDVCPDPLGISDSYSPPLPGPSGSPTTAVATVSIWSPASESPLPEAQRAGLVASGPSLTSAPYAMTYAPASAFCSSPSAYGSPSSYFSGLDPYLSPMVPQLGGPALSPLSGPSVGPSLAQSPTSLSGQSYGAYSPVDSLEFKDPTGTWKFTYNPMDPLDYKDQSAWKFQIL
# Sequence of HSF1 (Q00613 whole entry): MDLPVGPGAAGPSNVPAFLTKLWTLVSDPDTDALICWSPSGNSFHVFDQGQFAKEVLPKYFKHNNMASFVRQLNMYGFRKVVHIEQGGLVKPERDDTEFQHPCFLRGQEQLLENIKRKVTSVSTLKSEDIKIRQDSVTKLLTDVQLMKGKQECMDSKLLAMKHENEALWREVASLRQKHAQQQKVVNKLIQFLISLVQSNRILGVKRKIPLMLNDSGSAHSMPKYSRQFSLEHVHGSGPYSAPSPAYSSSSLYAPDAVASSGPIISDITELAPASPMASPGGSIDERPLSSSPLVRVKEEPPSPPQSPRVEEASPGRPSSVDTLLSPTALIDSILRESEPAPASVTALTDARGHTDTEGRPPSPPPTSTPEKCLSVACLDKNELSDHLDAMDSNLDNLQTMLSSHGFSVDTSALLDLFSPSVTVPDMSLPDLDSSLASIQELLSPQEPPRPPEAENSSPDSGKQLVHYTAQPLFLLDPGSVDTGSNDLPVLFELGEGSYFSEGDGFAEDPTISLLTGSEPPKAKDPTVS
# Sequence of ELF4 (Q99607 whole entry): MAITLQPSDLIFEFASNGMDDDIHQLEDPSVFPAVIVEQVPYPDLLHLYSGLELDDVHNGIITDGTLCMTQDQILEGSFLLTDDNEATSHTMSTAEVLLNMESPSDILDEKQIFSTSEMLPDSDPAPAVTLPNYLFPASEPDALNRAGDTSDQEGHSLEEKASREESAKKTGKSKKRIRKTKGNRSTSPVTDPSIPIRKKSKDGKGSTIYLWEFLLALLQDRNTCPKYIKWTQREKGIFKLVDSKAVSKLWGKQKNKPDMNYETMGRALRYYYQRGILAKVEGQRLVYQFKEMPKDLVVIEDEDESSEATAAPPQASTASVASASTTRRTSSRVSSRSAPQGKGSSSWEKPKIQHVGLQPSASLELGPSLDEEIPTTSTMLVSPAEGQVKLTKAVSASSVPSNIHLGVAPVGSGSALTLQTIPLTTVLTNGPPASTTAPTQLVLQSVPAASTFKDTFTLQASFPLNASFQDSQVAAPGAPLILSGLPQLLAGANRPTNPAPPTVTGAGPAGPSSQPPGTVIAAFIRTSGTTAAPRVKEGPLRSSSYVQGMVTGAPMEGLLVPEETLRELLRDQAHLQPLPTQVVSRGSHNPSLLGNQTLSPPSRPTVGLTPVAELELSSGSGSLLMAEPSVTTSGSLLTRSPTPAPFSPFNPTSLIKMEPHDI
# Sequence of ETV1 (P50549 whole entry): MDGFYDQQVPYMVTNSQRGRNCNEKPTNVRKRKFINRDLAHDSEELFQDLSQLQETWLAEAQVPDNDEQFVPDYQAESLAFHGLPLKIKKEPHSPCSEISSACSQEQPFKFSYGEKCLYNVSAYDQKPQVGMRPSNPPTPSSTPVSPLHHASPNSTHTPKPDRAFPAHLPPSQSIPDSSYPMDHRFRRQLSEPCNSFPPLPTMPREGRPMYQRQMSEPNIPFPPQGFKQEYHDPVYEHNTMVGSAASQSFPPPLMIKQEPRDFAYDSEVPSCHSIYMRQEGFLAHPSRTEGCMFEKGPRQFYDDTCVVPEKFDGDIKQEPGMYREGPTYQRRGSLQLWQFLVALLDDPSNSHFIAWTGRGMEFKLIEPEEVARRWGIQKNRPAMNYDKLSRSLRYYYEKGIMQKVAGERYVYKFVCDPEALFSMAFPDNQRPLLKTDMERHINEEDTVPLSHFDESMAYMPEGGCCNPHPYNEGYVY
sequence,measurement,setting,value
TTAAAA,binding signal,FEV,"1.16 fold enrichment (6-mer frequency, TF over GST control)"
same,binding signal,ETV5,"1.14 fold enrichment (6-mer frequency, TF over GST control)"
same,binding signal,HSF1,"1.87 fold enrichment (6-mer frequency, TF over GST control)"
same,binding signal,SPIC,"1.28 fold enrichment (6-mer frequency, TF over GST control)"
same,binding signal,ELF4,"1.19 fold enrichment (6-mer frequency, TF over GST control)"
same,binding signal,ELK4,"1.27 fold enrichment (6-mer frequency, TF over GST control)"
same,binding signal,ETV2,"1.25 fold enrichment (6-mer frequency, TF over GST control)"
same,binding signal,ELF3,"1.24 fold enrichment (6-mer frequency, TF over GST control)"
same,binding signal,CRX,"2.69 fold enrichment (6-mer frequency, TF over GST control)"
same,binding signal,ETV1,"1.22 fold enrichment (6-mer frequency, TF over GST control)"
same,binding signal,ERF,"1.3 fold enrichment (6-mer frequency, TF over GST control)"
same,binding signal,ETV3L,"1.27 fold enrichment (6-mer frequency, TF over GST control)"
same,binding signal,ETS2,"1.17 fold enrichment (6-mer frequency, TF over GST control)"
same,binding signal,SPDEF,"1.15 fold enrichment (6-mer frequency, TF over GST control)"
same,binding signal,ETV7,"1.26 fold enrichment (6-mer frequency, TF over GST control)"
same,binding signal,ELF5,"1.11 fold enrichment (6-mer frequency, TF over GST control)"
same,binding signal,ETV3,"1.17 fold enrichment (6-mer frequency, TF over GST control)"
same,binding signal,ETV6,"1.19 fold enrichment (6-mer frequency, TF over GST control)"
